# Data reported in the supplement of paper PMC6411743.
# ± gives the standard deviation of the averaged measurements. Of roughly 6,500 targets only a part is listed; those with the largest changes were picked by preference.
# Columns and labels:
# Assay in all cases: NP40-soluble protein abundance relative to vehicle (solubility fold change) (ratio); higher = more soluble protein in presence of ATP
# LAGE3 = target: T1, LAGE3 (UniProt Q14657)
# T1 sequence (whole entry): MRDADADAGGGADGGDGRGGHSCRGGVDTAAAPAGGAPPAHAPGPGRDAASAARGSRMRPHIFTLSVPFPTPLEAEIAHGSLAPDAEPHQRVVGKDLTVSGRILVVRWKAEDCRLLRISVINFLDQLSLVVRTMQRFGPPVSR
# In short: (§1)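 Values are fold changes against the detergent-processed vehicle, based on vsn-normalised intensities. Jurkat crude lysate was treated at eight concentrations from 0.1 to 10 mM (10 min at room temperature, then 3 min at 37 °C), solubilised with 0.8% NP40 and benzonase, ultracentrifuged and analysed by TMT-labelled LC-MS/MS over three independent experiments.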
# NHLRC2 = target: T2, NHLRC2 (UniProt Q8NBF2)
# T2 sequence (whole entry): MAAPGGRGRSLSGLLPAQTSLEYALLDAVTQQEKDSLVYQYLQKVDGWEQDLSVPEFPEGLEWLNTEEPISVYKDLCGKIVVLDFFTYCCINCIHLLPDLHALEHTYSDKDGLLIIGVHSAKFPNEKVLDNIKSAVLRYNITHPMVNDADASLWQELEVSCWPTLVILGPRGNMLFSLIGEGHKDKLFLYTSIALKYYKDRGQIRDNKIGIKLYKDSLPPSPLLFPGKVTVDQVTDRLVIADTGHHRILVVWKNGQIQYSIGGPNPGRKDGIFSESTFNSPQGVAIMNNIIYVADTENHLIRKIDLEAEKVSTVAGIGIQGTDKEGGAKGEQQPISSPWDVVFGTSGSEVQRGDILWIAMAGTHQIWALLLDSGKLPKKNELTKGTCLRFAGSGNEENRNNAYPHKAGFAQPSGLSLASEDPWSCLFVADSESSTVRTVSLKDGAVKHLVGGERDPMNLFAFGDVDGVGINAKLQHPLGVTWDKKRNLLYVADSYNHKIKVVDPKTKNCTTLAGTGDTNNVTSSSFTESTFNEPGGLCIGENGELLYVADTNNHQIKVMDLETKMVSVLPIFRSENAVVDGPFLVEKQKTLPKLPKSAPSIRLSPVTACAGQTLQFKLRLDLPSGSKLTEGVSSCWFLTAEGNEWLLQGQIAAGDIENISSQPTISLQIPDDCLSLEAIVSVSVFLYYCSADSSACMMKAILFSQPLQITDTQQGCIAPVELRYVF
# In short: as §1
# PSMD6 = target: T3, PSMD6 (UniProt Q15008)
# T3 sequence (whole entry): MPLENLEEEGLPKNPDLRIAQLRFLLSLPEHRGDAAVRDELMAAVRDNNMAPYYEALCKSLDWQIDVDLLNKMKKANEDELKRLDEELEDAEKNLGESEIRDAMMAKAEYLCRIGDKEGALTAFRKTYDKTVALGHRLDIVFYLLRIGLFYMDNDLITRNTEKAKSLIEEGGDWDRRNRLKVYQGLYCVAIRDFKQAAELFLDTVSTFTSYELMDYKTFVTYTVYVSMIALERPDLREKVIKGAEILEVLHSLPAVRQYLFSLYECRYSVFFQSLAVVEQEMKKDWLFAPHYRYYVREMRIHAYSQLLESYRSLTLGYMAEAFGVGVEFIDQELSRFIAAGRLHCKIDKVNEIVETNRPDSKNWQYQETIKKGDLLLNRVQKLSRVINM
# In short: as §1
# [1] = target: T4, UniProt Q12805|Q12805-2|Q12805-3|Q12805-4
# T4 sequence (whole entry): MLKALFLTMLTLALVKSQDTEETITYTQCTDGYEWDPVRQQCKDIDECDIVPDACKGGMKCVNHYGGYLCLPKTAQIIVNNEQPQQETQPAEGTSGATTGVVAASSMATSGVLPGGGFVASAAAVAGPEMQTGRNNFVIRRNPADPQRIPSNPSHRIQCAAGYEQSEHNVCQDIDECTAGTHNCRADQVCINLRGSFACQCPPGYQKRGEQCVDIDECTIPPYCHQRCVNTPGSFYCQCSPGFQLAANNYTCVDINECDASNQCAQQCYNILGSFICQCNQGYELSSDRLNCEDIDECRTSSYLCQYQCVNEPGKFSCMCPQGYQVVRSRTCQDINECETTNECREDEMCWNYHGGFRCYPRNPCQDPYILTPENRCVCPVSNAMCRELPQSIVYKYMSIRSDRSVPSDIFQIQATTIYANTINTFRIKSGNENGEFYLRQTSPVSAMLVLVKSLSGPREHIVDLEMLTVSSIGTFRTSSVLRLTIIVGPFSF
# In short: as §1
# UniProt Q53H96|Q53H96-2 = target: T5, UniProt Q53H96|Q53H96-2
# T5 sequence (whole entry): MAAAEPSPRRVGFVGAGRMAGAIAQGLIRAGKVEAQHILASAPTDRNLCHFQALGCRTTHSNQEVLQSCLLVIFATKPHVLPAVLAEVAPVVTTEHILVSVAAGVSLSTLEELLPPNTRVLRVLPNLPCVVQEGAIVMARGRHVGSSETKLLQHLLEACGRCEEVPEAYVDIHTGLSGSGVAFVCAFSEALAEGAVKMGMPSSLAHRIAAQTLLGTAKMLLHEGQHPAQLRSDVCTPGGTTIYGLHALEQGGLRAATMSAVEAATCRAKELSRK
# In short: as §1
# UniProt Q8N6R0 = target: T6, UniProt Q8N6R0
# T6 sequence (whole entry): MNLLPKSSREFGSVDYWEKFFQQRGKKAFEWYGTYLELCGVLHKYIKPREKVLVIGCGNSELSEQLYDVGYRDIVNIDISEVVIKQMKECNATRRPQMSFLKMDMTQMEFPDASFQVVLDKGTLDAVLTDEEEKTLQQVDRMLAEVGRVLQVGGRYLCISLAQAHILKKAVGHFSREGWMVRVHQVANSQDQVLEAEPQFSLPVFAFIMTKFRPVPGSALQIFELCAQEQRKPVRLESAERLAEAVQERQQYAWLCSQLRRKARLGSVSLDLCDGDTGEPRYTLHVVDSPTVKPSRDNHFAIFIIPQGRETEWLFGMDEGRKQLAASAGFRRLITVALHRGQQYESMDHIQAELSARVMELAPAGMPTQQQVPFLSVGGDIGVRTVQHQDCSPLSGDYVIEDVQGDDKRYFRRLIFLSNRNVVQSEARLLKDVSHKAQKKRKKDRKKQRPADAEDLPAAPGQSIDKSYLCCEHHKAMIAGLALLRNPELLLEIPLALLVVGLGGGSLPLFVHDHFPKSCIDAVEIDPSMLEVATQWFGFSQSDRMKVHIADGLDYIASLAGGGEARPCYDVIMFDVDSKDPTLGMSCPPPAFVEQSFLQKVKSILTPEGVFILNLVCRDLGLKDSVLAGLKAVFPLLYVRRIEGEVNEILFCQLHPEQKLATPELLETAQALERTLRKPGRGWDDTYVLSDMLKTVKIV
# In short: as §1
smiles,measurement,setting,value
Nc1ncnc2c1ncn2[C@@H]1O[C@H](COP(=O)(O)OP(=O)(O)OP(=O)(O)O)[C@@H](O)[C@H]1O [adenosine triphosphate],NP40-soluble protein abundance,LAGE3; concentration: 1mM,0.907 ± 0.071
same,NP40-soluble protein abundance,LAGE3; concentration: 2mM,0.909 ± 0.073
same,NP40-soluble protein abundance,LAGE3; concentration: 4mM,0.901 ± 0.029
same,NP40-soluble protein abundance,LAGE3; concentration: 6mM,0.881 ± 0.072
same,NP40-soluble protein abundance,LAGE3; concentration: 8mM,0.903 ± 0.034
same,NP40-soluble protein abundance,LAGE3; concentration: 10mM,0.882 ± 0.011
same,NP40-soluble protein abundance,NHLRC2; concentration: 1mM,1.01 ± 0.078
same,NP40-soluble protein abundance,NHLRC2; concentration: 2mM,0.994 ± 0.096
same,NP40-soluble protein abundance,NHLRC2; concentration: 4mM,0.979 ± 0.091
same,NP40-soluble protein abundance,NHLRC2; concentration: 6mM,0.976 ± 0.12
same,NP40-soluble protein abundance,NHLRC2; concentration: 8mM,0.985 ± 0.1
same,NP40-soluble protein abundance,NHLRC2; concentration: 10mM,0.983 ± 0.09
same,NP40-soluble protein abundance,PSMD6; concentration: 1mM,0.959 ± 0.015
same,NP40-soluble protein abundance,PSMD6; concentration: 2mM,0.9 ± 0.021
same,NP40-soluble protein abundance,PSMD6; concentration: 4mM,0.893 ± 0.022
same,NP40-soluble protein abundance,PSMD6; concentration: 6mM,0.889 ± 0.048
same,NP40-soluble protein abundance,PSMD6; concentration: 8mM,0.921 ± 0.032
same,NP40-soluble protein abundance,PSMD6; concentration: 10mM,0.886 ± 0.025
same,NP40-soluble protein abundance,[1]; concentration: 1mM,1.03 ± 0.091
same,NP40-soluble protein abundance,[1]; concentration: 2mM,1.04 ± 0.052
same,NP40-soluble protein abundance,[1]; concentration: 4mM,1.06 ± 0.075
same,NP40-soluble protein abundance,[1]; concentration: 6mM,1 ± 0.088
same,NP40-soluble protein abundance,[1]; concentration: 8mM,1.05 ± 0.023
same,NP40-soluble protein abundance,[1]; concentration: 10mM,1.04 ± 0.025
same,NP40-soluble protein abundance,UniProt Q53H96|Q53H96-2; concentration: 1mM,1.04 ± 0.076
same,NP40-soluble protein abundance,UniProt Q53H96|Q53H96-2; concentration: 2mM,1.06 ± 0.1
same,NP40-soluble protein abundance,UniProt Q53H96|Q53H96-2; concentration: 4mM,1.09 ± 0.08
same,NP40-soluble protein abundance,UniProt Q53H96|Q53H96-2; concentration: 6mM,1.01 ± 0.14
same,NP40-soluble protein abundance,UniProt Q53H96|Q53H96-2; concentration: 8mM,1.03 ± 0.11
same,NP40-soluble protein abundance,UniProt Q53H96|Q53H96-2; concentration: 10mM,1.03 ± 0.1
same,NP40-soluble protein abundance,UniProt Q8N6R0; concentration: 1mM,1.04 ± 0.096
same,NP40-soluble protein abundance,UniProt Q8N6R0; concentration: 2mM,1 ± 0.081
same,NP40-soluble protein abundance,UniProt Q8N6R0; concentration: 4mM,1.05 ± 0.072
same,NP40-soluble protein abundance,UniProt Q8N6R0; concentration: 6mM,0.979 ± 0.085
same,NP40-soluble protein abundance,UniProt Q8N6R0; concentration: 8mM,1.05 ± 0.075
same,NP40-soluble protein abundance,UniProt Q8N6R0; concentration: 10mM,1.01 ± 0.053
